The source of these data is article PMC7862700, “An all-to-all approach to the identification of sequence-specific readers for epigenetic DNA modifications on cytosine”.

What all share (assay): DAPPL (digital affinity profiling via proximity ligation, sequencing); 10 mM Tris-HCl pH 7.5, 50 mM NaCl, 1 mM DTT, 4% glycerol, room temperature, 30 min; GST-TFs on glutathione beads, 16-mer random dsDNA library, 0.1% formaldehyde crosslink after washing; high values mean tight binding
Conditions in all cases: protein: recombinant; tags: N-terminal GST; dsDNA, one strand shown

One test concerns the target T1, FLI1 (Homo sapiens, UniProt Q01543 1-452).
T1 sequence: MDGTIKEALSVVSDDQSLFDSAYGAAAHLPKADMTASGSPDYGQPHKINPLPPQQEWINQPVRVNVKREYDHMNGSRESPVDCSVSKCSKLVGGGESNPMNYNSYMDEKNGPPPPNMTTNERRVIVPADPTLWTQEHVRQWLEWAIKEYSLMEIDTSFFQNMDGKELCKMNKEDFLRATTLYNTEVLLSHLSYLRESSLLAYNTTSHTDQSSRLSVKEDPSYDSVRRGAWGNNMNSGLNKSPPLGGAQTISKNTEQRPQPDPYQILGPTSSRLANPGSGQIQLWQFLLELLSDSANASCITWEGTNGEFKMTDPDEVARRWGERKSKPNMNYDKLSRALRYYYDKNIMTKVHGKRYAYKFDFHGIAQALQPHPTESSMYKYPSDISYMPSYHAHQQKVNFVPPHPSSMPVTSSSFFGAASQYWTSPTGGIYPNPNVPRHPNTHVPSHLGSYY
A digest of the protocol:
(§1)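 Binding signal is given per hexamer as its read frequency for a factor divided by its frequency in the tag-only sample. GST-fused human transcription factors were expressed in yeast, captured on glutathione beads, barcoded with DNA and pooled with that sample, then incubated with 200 nmole of a 16-mer random double-stranded DNA library in Tris/NaCl/DTT/glycerol buffer for 30 min at room temperature. The pools were then washed, crosslinked, proximity-ligated, amplified by PCR and sequenced on an Illumina NextSeq500.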

Another test concerns the target T2, ELK1 (Homo sapiens, UniProt P19419 1-428).
T2 sequence: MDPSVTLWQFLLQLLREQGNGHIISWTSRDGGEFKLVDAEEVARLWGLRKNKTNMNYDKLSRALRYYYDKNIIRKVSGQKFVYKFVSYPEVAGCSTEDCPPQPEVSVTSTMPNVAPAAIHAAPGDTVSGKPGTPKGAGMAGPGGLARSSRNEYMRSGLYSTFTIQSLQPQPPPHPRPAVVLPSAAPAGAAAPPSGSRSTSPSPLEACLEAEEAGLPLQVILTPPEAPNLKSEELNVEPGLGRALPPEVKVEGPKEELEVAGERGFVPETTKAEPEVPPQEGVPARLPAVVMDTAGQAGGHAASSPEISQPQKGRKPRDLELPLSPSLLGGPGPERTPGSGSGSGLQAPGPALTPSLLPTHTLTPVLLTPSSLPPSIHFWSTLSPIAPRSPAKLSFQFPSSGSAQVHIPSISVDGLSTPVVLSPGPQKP
A digest of the protocol: as §1

The target in a further test is T3, GABPA (Homo sapiens, UniProt Q06546 1-454).
T3 sequence: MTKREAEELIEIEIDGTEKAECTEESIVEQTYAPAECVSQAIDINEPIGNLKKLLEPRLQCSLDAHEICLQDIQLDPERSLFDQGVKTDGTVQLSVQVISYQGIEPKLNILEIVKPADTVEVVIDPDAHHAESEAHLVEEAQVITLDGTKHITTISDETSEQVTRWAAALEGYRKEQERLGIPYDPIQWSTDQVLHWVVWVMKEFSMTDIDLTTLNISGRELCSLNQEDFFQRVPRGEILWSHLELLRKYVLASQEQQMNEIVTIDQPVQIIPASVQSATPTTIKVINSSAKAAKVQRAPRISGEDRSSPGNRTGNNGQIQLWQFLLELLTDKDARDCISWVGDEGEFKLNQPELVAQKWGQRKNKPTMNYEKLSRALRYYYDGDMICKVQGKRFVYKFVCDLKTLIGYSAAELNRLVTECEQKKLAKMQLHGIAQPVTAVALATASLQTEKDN
A digest of the protocol: as §1

The target of the next test is T4, ERG (Homo sapiens, UniProt P11308 1-479).
T4 sequence: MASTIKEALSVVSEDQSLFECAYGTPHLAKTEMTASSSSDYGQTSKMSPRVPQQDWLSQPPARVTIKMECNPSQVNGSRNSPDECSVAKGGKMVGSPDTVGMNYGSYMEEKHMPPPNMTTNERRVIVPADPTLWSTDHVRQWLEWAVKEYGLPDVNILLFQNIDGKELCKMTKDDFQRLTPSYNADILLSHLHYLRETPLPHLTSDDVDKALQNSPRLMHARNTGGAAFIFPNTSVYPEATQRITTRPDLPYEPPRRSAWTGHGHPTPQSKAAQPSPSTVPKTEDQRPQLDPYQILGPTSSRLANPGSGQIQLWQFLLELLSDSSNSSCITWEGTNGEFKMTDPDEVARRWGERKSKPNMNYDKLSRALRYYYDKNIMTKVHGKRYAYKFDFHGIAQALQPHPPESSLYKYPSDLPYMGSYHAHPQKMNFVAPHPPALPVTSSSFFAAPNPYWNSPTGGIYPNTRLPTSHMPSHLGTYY
The gist of the method: as §1

The target of a further test is ELF1 (Homo sapiens, UniProt P32519 1-619). A digest of the protocol: as §1
The target in another test is T5, EHF (Homo sapiens, UniProt Q9NZC4 1-300).
T5 sequence: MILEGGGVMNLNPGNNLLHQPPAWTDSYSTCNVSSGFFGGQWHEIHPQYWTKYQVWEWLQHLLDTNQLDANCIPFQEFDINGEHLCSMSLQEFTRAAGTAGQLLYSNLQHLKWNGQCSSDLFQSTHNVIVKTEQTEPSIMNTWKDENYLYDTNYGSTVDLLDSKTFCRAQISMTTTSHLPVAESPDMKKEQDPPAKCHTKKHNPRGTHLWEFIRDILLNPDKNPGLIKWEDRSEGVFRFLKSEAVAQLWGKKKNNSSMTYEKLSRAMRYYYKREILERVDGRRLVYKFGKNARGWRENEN
A digest of the protocol: as §1

The next test has as its target SPI1 (Homo sapiens, UniProt P17947 1-270). The gist of the method: as §1
Another test addresses SPIB (Homo sapiens, UniProt Q01892 1-262). The gist of the method:
as §1

For a further test, the target named is T6, ELK3 (Homo sapiens, UniProt P41970 1-407).
T6 sequence: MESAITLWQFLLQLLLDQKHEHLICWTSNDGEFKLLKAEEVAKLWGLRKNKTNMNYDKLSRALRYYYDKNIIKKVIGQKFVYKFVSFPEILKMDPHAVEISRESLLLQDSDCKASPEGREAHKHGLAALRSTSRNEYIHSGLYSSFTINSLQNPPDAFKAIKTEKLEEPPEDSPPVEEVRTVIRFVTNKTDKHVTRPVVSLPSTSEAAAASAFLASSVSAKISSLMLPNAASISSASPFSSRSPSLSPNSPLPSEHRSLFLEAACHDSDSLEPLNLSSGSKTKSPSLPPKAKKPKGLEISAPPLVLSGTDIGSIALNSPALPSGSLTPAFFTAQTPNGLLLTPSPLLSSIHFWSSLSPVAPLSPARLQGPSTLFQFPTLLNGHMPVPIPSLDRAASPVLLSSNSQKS
A digest of the protocol:
as §1

SPIB, sequence (Q01892 whole entry): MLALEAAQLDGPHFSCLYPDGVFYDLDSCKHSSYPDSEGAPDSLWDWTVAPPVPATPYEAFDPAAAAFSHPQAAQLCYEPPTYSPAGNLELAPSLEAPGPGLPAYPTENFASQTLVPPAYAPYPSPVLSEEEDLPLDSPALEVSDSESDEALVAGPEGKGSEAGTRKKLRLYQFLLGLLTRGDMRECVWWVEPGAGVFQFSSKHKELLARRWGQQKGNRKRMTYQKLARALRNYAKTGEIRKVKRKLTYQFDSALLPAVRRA
ELF1, sequence (P32519 whole entry): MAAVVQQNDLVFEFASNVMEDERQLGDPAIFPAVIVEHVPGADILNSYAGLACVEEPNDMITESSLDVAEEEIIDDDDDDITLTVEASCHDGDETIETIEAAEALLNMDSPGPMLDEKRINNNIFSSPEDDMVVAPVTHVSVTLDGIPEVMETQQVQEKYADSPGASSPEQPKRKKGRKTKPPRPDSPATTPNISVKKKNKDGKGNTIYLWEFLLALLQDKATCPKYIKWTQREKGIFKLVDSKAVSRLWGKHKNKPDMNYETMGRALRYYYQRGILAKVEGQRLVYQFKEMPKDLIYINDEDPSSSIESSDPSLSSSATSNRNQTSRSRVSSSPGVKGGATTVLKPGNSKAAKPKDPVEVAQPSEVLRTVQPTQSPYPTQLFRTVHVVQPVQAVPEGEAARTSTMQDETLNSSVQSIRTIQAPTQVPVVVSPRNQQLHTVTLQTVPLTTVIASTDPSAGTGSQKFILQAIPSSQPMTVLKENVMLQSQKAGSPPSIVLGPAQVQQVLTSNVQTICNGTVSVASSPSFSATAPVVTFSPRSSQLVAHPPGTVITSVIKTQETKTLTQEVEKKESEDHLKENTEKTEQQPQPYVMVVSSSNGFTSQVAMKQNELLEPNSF

Consider CAAACC, for which the binding signal was 1.16 fold enrichment (6-mer frequency, TF over GST control) in the test with FLI1; 1.15 fold enrichment (6-mer frequency, TF over GST control) in the test with ELK1; 1.11 fold enrichment (6-mer frequency, TF over GST control) with GABPA; 1.16 fold enrichment (6-mer frequency, TF over GST control) with ERG; 1.13 fold enrichment (6-mer frequency, TF over GST control) with ELF1; 1.05 fold enrichment (6-mer frequency, TF over GST control) with EHF. In addition, the binding signal in the test with SPI1 was 1.15 fold enrichment (6-mer frequency, TF over GST control); in the test with SPIB, 1.06 fold enrichment (6-mer frequency, TF over GST control); with ELK3, 1.15 fold enrichment (6-mer frequency, TF over GST control).

As to TGACTA, the binding signal with FLI1 is 1.14 fold enrichment (6-mer frequency, TF over GST control); in the test with ELK1 it was 1.08 fold enrichment (6-mer frequency, TF over GST control); in the test with GABPA it was 1.08 fold enrichment (6-mer frequency, TF over GST control); with ERG it was 1.03 fold enrichment (6-mer frequency, TF over GST control); with ELF1 it was 1.09 fold enrichment (6-mer frequency, TF over GST control); in the test with EHF, 1.11 fold enrichment (6-mer frequency, TF over GST control). The binding signal in the test with SPI1 is 1.14 fold enrichment (6-mer frequency, TF over GST control); in the test with SPIB, 1.17 fold enrichment (6-mer frequency, TF over GST control); with ELK3, 1.14 fold enrichment (6-mer frequency, TF over GST control).

On to GTACAA, for which the binding signal with FLI1 is 1.05 fold enrichment (6-mer frequency, TF over GST control); in the test with ELK1, 1.08 fold enrichment (6-mer frequency, TF over GST control); with GABPA, 1.01 fold enrichment (6-mer frequency, TF over GST control); in the test with ERG it was 1.11 fold enrichment (6-mer frequency, TF over GST control); in the test with ELF1, 1.11 fold enrichment (6-mer frequency, TF over GST control); in the test with EHF, 1.26 fold enrichment (6-mer frequency, TF over GST control). In addition, the binding signal with SPI1 is 1.06 fold enrichment (6-mer frequency, TF over GST control); with SPIB, 1.04 fold enrichment (6-mer frequency, TF over GST control); with ELK3, 1.02 fold enrichment (6-mer frequency, TF over GST control).

With AATAAC, the binding signal with FLI1 was 1.31 fold enrichment (6-mer frequency, TF over GST control); in the test with ELK1 it was 1.33 fold enrichment (6-mer frequency, TF over GST control); with GABPA it was 1.3 fold enrichment (6-mer frequency, TF over GST control); with ERG, 1.27 fold enrichment (6-mer frequency, TF over GST control); with ELF1, 1.23 fold enrichment (6-mer frequency, TF over GST control); with EHF, 1.26 fold enrichment (6-mer frequency, TF over GST control). Besides, the binding signal with SPI1 is 1.18 fold enrichment (6-mer frequency, TF over GST control); with SPIB, 1.37 fold enrichment (6-mer frequency, TF over GST control); with ELK3 it was 1.33 fold enrichment (6-mer frequency, TF over GST control).

In the case of ATTTTC, the binding signal with FLI1 is 1.47 fold enrichment (6-mer frequency, TF over GST control); with ELK1 it was 1.35 fold enrichment (6-mer frequency, TF over GST control); with GABPA, 1.46 fold enrichment (6-mer frequency, TF over GST control); in the test with ERG, 1.46 fold enrichment (6-mer frequency, TF over GST control); in the test with ELF1, 1.31 fold enrichment (6-mer frequency, TF over GST control); with EHF it was 1.49 fold enrichment (6-mer frequency, TF over GST control). For the same sequence, the binding signal in the test with SPI1 is 1.56 fold enrichment (6-mer frequency, TF over GST control); in the test with SPIB, 1.41 fold enrichment (6-mer frequency, TF over GST control); with ELK3, 1.31 fold enrichment (6-mer frequency, TF over GST control).

As for GTATGC, the binding signal was 1.22 fold enrichment (6-mer frequency, TF over GST control) with FLI1; 1.24 fold enrichment (6-mer frequency, TF over GST control) in the test with ELK1; 1.17 fold enrichment (6-mer frequency, TF over GST control) in the test with GABPA; 1.11 fold enrichment (6-mer frequency, TF over GST control) in the test with ERG; 1.2 fold enrichment (6-mer frequency, TF over GST control) in the test with ELF1; 1.14 fold enrichment (6-mer frequency, TF over GST control) with EHF. In addition, the binding signal with SPI1 is 1.23 fold enrichment (6-mer frequency, TF over GST control); in the test with SPIB, 1.2 fold enrichment (6-mer frequency, TF over GST control); with ELK3 it was 1.13 fold enrichment (6-mer frequency, TF over GST control).

For the sequence TATACC, the binding signal with FLI1 was 1.29 fold enrichment (6-mer frequency, TF over GST control); with ELK1, 1.31 fold enrichment (6-mer frequency, TF over GST control); in the test with GABPA it was 1.18 fold enrichment (6-mer frequency, TF over GST control); with ERG, 1.2 fold enrichment (6-mer frequency, TF over GST control); in the test with ELF1 it was 1.18 fold enrichment (6-mer frequency, TF over GST control); in the test with EHF, 1.21 fold enrichment (6-mer frequency, TF over GST control). Besides, the binding signal with SPI1 is 1.05 fold enrichment (6-mer frequency, TF over GST control); in the test with SPIB it was 1.27 fold enrichment (6-mer frequency, TF over GST control); with ELK3 it was 1.16 fold enrichment (6-mer frequency, TF over GST control).

For CCACTG, the binding signal with FLI1 was 1.16 fold enrichment (6-mer frequency, TF over GST control); in the test with ELK1, 1.11 fold enrichment (6-mer frequency, TF over GST control); in the test with GABPA, 1.25 fold enrichment (6-mer frequency, TF over GST control); with ERG it was 1.23 fold enrichment (6-mer frequency, TF over GST control); with ELF1, 1.28 fold enrichment (6-mer frequency, TF over GST control); with EHF it was 1.19 fold enrichment (6-mer frequency, TF over GST control). Also, the binding signal with SPI1 was 1.16 fold enrichment (6-mer frequency, TF over GST control); with SPIB, 1.15 fold enrichment (6-mer frequency, TF over GST control); with ELK3, 1.2 fold enrichment (6-mer frequency, TF over GST control).
